Results reported in PubChem BioAssay (NCATS).
Records with an inconclusive call do not appear. Unmarked numbers belong to inactive results. Calls of active or inactive are those of the source. Calls follow the shape of the full dose curve; tested in HEK293 reporter line.

assay: qHTS for Inhibitors of the Functional Ribonucleoprotein Complex (vRNP) of Lassa (LASV) Arenavirus: Viability assay - alamar blue signal for LASV Primary Screen (AID 1347083); details: cell viability, alamar blue fluorescence (LASV minigenome counter-screen); series mostly up to 57.5 µM; activity change, negative = reduced viability: at the top concentration
% is scaled to controls: 0 for no effect and ±100 for the full control effect.
Also: nearly all actives have a fitted effect of over 80% in size.

For `C[N+]1(C)CCOC(O)(c2ccc(-c3ccc(C4(O)C[N+](C)(C)CCO4)cc3)cc2)C1` (stereo not given), which “activity change, negative = reduced viability” value is on record?
Its value is 9.31%.

With `N=C(N)c1ccc(CS(=O)(=O)F)cc1` as the compound, how does the “activity change, negative = reduced viability” value read?
The value was 5.89%.

Which “activity change, negative = reduced viability” value does the source give for `CC(N)Cc1c[nH]c2ccc(OCc3cccs3)cc12` (stereo not given) here?
Its value is -4.97%.

With `O=C1CC[C@@]2(O)C3Cc4ccc(O)c5c4C2(CCN3CC2CC2)[C@H]1O5` (stereo not given in full) as the compound, how does the “activity change, negative = reduced viability” value read?
The value was -1.6%.

For `CCN1C[C@@]2(COC)C3[C@@H](OC)C4[C@@H]1C3([C@@H]1C[C@]3(O)[C@H](OC(=O)c5ccccc5)[C@@H]1[C@]4(OC(C)=O)[C@@H](O)[C@@H]3OC)[C@H](OC)C[C@H]2O`, which “activity change, negative = reduced viability” value is on record?
The value was 16.1%.

With `CCNC(=O)[C@H]1O[C@@H](n2cnc3c(N)ncnc32)[C@H](O)[C@@H]1O` as the compound, how does the “activity change, negative = reduced viability” value read?
Its value is 15.8%.

With `CO[C@H]1CC=C2CCN3CCC4=C(CC(=O)OC4)[C@]23C1` as the compound, how does the “activity change, negative = reduced viability” value read?
Its value is 6.27%.

assay: qHTS for Inhibitors of the Functional Ribonucleoprotein Complex (vRNP) of Lymphocytic Choriomeningitis Arenaviruses (LCMV): Viability assay - alamar blue signal for LCMV Primary Screen (AID 1347085); details: alamar blue viability counter-screen, LCMV vRNP screen cells; series mostly up to 57.5 µM; activity change, negative = lower viability: at the top concentration; also: potency is read from the fitted curve at half-maximal effect

For `C#CCN[C@H](C)Cc1ccccc1`, which “activity change, negative = lower viability” value is on record?
Its value is 4.12%.

With `NCC(O)c1cc(O)c(O)cc1F` (stereo not given) as the compound, how does the “activity change, negative = lower viability” value read?
Its value is 15.1%.

Which “activity change, negative = lower viability” value does the source give for `NCCc1c[nH]c2ccc(C(N)=O)cc12` here?
Its value is 1.83%.

With `C[C@@H]1O[C@@H](O[C@H]2C[C@@H](O)[C@]3(CO)[C@@H]4C(CC[C@]3(O)C2)[C@@]2(O)CC[C@H]([C@@H]3COC(=O)C3)[C@@]2(C)C[C@H]4O)[C@H](O)[C@H](O)[C@H]1O` (stereo not given in full) as the compound, how does the Potency read?
Its Potency is 2.24 µM (active).

Which “activity change, negative = lower viability” value does the source give for `CC(N)Cc1c[nH]c2ccc(O)cc12` (stereo not given) here?
Its value is 1.87%.

For `NNC(=O)c1ccc(O)cc1`, which “activity change, negative = lower viability” value is on record?
The value was 14.8%.

Which “activity change, negative = lower viability” value does the source give for `C=CCN1CCC23c4c5ccc(O)c4O[C@H]2C(=O)CC[C@@]3(O)C1C5` (stereo not given in full) here?
The value was -0.856%.

With `NC(=O)COc1c(F)cc(SCCNS(=O)(=O)c2ccccc2)cc1F` as the compound, how does the “activity change, negative = lower viability” value read?
The value was -3.1%.

For `CNc1ccc2oc(C[C@H]3O[C@@]4(CC[C@H]3C)O[C@H]([C@H](C)C(=O)c3ccc[nH]3)[C@H](C)C[C@H]4C)nc2c1C(=O)O`, which “activity change, negative = lower viability” value is on record?
The value was -33%.

With `NNC(N)=O` as the compound, how does the “activity change, negative = lower viability” value read?
Its value is 7.68%.

For `c1ccc2c(c1)[I+]c1ccccc1-2`, which Potency is on record?
Its Potency is 6.31 µM (active).

With `Oc1ccc2c3c1O[C@H]1c4[nH]c5ccccc5c4C[C@@]4(O)C(C2)N(CC2CC2)CCC314` (stereo not given in full) as the compound, how does the “activity change, negative = lower viability” value read?
The value was -22.3%.

For `NC(CCCCCP(=O)(O)O)C(=O)O` (stereo not given), which “activity change, negative = lower viability” value is on record?
Its value is 27.3%.

Which Potency does the source give for `O=C1C=CC(=O)C=C1` here?
The Potency was “inactive”.

For `CCCN1CC[C@@H]2c3cc(O)ccc3CC[C@@H]21`, which “activity change, negative = lower viability” value is on record?
Its value is -3.34%.

Which “activity change, negative = lower viability” value does the source give for `OC1CCCCC1N1CCC(c2ccccc2)CC1` (stereo not given) here?
The value was -5.82%.

For `COC(=O)N1CCN(C(=O)Cc2ccc(Cl)c(Cl)c2)C(CN2CCCC2)C1` (stereo not given), which “activity change, negative = lower viability” value is on record?
The value was 19.7%.

For `Cc1[nH]c2ccc(O)cc2c1CCN`, which “activity change, negative = lower viability” value is on record?
The value was 14%.

Which “activity change, negative = lower viability” value does the source give for `NC(=O)c1ccc(OCC(O)CN2CC=C(c3ccc(F)cc3)CC2)cc1` (stereo not given) here?
The value was 20.9%.

For `CCCN(CCC)[C@H]1CCc2c(F)ccc(O)c2C1`, which “activity change, negative = lower viability” value is on record?
The value was -0.586%.

For `Cc1o[nH]c(=O)c1CC(N)C(=O)O` (stereo not given), which “activity change, negative = lower viability” value is on record?
The value was -0.31%.

For `CN(C(=O)Cc1ccc(Cl)c(Cl)c1)C(CN1CCCC1)c1cccc(OCC(=O)O)c1` (stereo not given), which “activity change, negative = lower viability” value is on record?
Its value is 1.3%.

Which “activity change, negative = lower viability” value does the source give for `Cc1cc([C@@H]2CCCN2C)on1` here?
The value was 1.17%.

Which “activity change, negative = lower viability” value does the source give for `C[N+]1(C)CCc2cc3c(cc2[C@H]1[C@@H]1OC(=O)c2c1ccc1c2OCO1)OCO3` here?
Its value is -4.56%.

Which “activity change, negative = lower viability” value does the source give for `CCCN(CCC)C1Cc2cc(OC)c(OC)cc2C1` here?
Its value is 6.91%.

Which “activity change, negative = lower viability” value does the source give for `CCOC(=O)c1ncn2c1[C@@H]1CCCN1C(=O)c1cc(OC)ccc1-2` here?
The value was -15%.

With `CCCN(CCC)CCc1ccc(O)c(O)c1` as the compound, how does the “activity change, negative = lower viability” value read?
Its value is 5.93%.

Which “activity change, negative = lower viability” value does the source give for `CC(N)c1cccc(Cl)c1Cl` (stereo not given) here?
Its value is 6.54%.

For `N[C@@]1(C(=O)O)CC[C@@H](C(=O)O)C1`, which “activity change, negative = lower viability” value is on record?
The value was 18.1%.

For `CC12NC(Cc3ccccc31)c1ccccc12` (stereo not given), which “activity change, negative = lower viability” value is on record?
Its value is 6.19%.

For `c1ccc2c(N3CCNCC3)cccc2c1`, which “activity change, negative = lower viability” value is on record?
Its value is -2.44%.

With `C[N+]1(C)CCOC(O)(c2ccc(-c3ccc(C4(O)C[N+](C)(C)CCO4)cc3)cc2)C1` (stereo not given) as the compound, how does the “activity change, negative = lower viability” value read?
Its value is 14.8%.

With `N=C(N)c1ccc(CS(=O)(=O)F)cc1` as the compound, how does the “activity change, negative = lower viability” value read?
The value was 3.46%.

With `CC(N)Cc1c[nH]c2ccc(OCc3cccs3)cc12` (stereo not given) as the compound, how does the “activity change, negative = lower viability” value read?
Its value is -5.14%.

Which “activity change, negative = lower viability” value does the source give for `O=C1CC[C@@]2(O)C3Cc4ccc(O)c5c4C2(CCN3CC2CC2)[C@H]1O5` (stereo not given in full) here?
Its value is -0.756%.

With `CCN1C[C@@]2(COC)C3[C@@H](OC)C4[C@@H]1C3([C@@H]1C[C@]3(O)[C@H](OC(=O)c5ccccc5)[C@@H]1[C@]4(OC(C)=O)[C@@H](O)[C@@H]3OC)[C@H](OC)C[C@H]2O` as the compound, how does the “activity change, negative = lower viability” value read?
The value was 20%.

Which “activity change, negative = lower viability” value does the source give for `CCNC(=O)[C@H]1O[C@@H](n2cnc3c(N)ncnc32)[C@H](O)[C@@H]1O` here?
The value was -1.55%.

For `CO[C@H]1CC=C2CCN3CCC4=C(CC(=O)OC4)[C@]23C1`, which “activity change, negative = lower viability” value is on record?
Its value is 15.2%.
